High-throughput results deposited in PubChem by several laboratories.
Only some compounds are listed: those with a hit (about 3.9% of all), similar ones and a draw of the others.
Anthrax LF inh2 = blocks Bacillus anthracis lethal factor protease; P15917; actives 0.12% (n = 360,000); inhibition, % at 10 µM; AID 588501; multiplex microsphere protease cleavage assay, LF; in the data active means inhibition above about 30%; inconclusive means no clear call, values can overlap the other calls
BoNT A protease = inhibitors of Botulinum neurotoxin A light chain protease; multiplex microsphere protease substrate cleavage, flow cytometry; inhibition, % at 10 µM; actives 0.17% (n = 360,000); in the data active means inhibition above about 30%; inconclusive means no clear call, values can overlap the other calls
BoNT-F LC inh = blocks Botulinum neurotoxin F light chain protease | Multiplex microsphere protease cleavage assay, flow cytometry | inhibition, % at 10 µM | actives 0.22% (n = 360,000) | AID 588497; in the data active means inhibition above about 35%, passing the limit was not always enough; inconclusive means no clear call, values can overlap the other calls
Bead autofluor = compound fluorescence in toxin protease inhibitor counterscreen; fluorescence intensity (test concentration not listed); compound autofluorescence counterscreen, microsphere flow cytometry; active compounds read high; actives 3.1% (n = 360,000); AID 624483; in the data active means fluorescence intensity above about 16000; inconclusive means no clear call, values can overlap the other calls
CCHF vOTU inh-1 = blocks the CCHF virus ovarian tumor domain protease. CCHFV vOTU protease, Pep-AMC fluorescence. actives 0.55% (n = 370,000). inhibition, % at 11.5 µM
3CLpro inhibitor = SARS-CoV 3CLpro protease inhibition; AID 1706; inhibition, % at 6 µM; actives 0.14% (n = 290,000); recombinant SARS-CoV 3CLpro, quenched FRET peptide cleavage; in the data active means inhibition above about 12%
CCHF vOTU inh-2 = confirmation of CCHF virus vOTU protease inhibitors; Recombinant CCHFV vOTU, Pep-AMC fluorescence; actives 17% (n = 1,900); shares compounds with CCHF vOTU inh-1; inhibition, % at 11.5 µM; AID 686976
Hits are given with their value; . = inactive; ? = inconclusive; / = not tested or not shown. Unless noted, no stated cut-off is given here; in the data, active means inhibition above about 30%; inactive means the rest.

SMILES	Anthrax LF inh2	BoNT A protease	BoNT-F LC inh	Bead autofluor	CCHF vOTU inh-1	3CLpro inhibitor	CCHF vOTU inh-2
COc1ccc(/C=N/NC(=O)c2nnn(-c3nonc3N)c2CN(C)C2CCCCC2)cc1	.	.	.	.	.	.	/
COc1ccc(C)cc1S(=O)(=O)N(C)CC(=O)Nc1ccc2c(c1)OCO2	.	.	.	.	30	.	.
CCN(CC(=O)Nc1ccc2c(c1)OCCO2)S(=O)(=O)c1cccs1	/	/	/	/	.	.	/
CCCn1c(SCC(=O)Nc2ccc(Cl)cn2)nnc1C1CC1	.	.	.	.	34	.	.
CCOC(=O)C1(C)CCCCCN1C(=O)c1ccc(OC)c(C(F)(F)F)c1 (stereo not drawn)	.	.	.	.	35	/	.
Nc1cc([N+](=O)[O-])cc2oc(-c3ccccc3)cc12	.	.	.	.	32.3	.	.
O=C(CSc1ccc(-c2ccc(Br)cc2)nn1)N1CCOCC1	.	.	.	.	.	.	/
O=C1Nc2ccc([N+](=O)[O-])cc2C1(O)N1CCCCCC1 (stereo not drawn)	.	.	.	.	30.3	.	.
NS(=O)(=O)c1ccc(N=Nc2ccc(=O)[nH]c2O)cc1	.	.	.	.	32	.	.
Cc1nc2c([nH]1)C1(CCN(Cc3ccccc3)CC1)C(C#N)=C(N)O2	.	.	.	.	40	.	.
CC(C)C[C@@H](CN1CCC[C@@H]1CN1C(=S)NC[C@@H]1Cc1ccccc1)N1C[C@H](Cc2ccc(O)cc2)N(CC2CCCCC2)C1=S	.	.	.	.	30	/	.
Cc1ccc(Cc2ccc(C(=O)NNC(N)=S)o2)cc1	.	.	.	.	.	.	/
CCCCNC(=O)c1ccccc1SCC(=O)NC1CCCCCCC1	.	.	.	.	.	/	/
Cn1ccc2c(N(Cc3ccccc3)Cc3ccccc3)cc3c(c21)C1CCC3O1 (stereo not drawn)	.	.	.	.	44	/	.
O=C(Nc1cccc(O)c1)c1cccc(S(=O)(=O)N2CCCCCC2)c1	.	.	.	.	.	.	/
COC(=O)C(C)N(C(=O)c1ccc(C(=O)c2ccccc2)cc1)c1c(C)cccc1C (stereo not drawn)	.	.	.	.	.	.	/
COc1ccc(CC(=O)NC(C)c2nnc(SCC(=O)c3ccc(OC)cc3)n2C)cc1 (stereo not drawn)	.	.	.	.	.	.	/
COC(=O)[C@H]1C[C@@]2(C)c3ccccc3N(S(=O)(=O)c3ccccc3)[C@H]2N1	/	/	/	/	.	/	/
COc1cc(C(=O)c2nccc3cc(OC)c(OC)cc23)c([N+](=O)[O-])cc1OC	.	.	.	.	103.1	.	72.3
CC(C)(C)NC(=O)CN(CCN1CCOCC1)C(=O)CNS(=O)(=O)c1ccccc1	.	.	.	.	.	.	/
Cn1c(SCc2ccc(Cl)cc2Cl)nc(C(F)(F)F)cc1=O	.	.	.	.	.	.	/
O=c1[nH]nc(CNc2ccc(C(F)(F)F)cc2)c2ccccc12	.	.	.	.	.	.	/
COc1ccc(-n2c(=O)c(CCC(=O)N3CCN(c4cccc(OC)c4)CC3)nc3ccccc32)cc1	.	.	.	.	.	/	/
Cc1c(NC(=O)c2c(F)c(F)c(F)c(F)c2F)c(=O)n(-c2ccccc2)n1C	.	.	.	.	.	.	/
COC(=O)[C@]12C[C@H](CC(=O)N3CCOCC3)C(=O)N(CCC3=CCCCC3)C1=C[C@H](C(C)(C)C)O[C@@H]2C	/	/	/	/	30	/	.
SMILES	Anthrax LF inh2	BoNT A protease	BoNT-F LC inh	Bead autofluor	CCHF vOTU inh-1	3CLpro inhibitor	CCHF vOTU inh-2
CC(C)(C)c1cc(=O)n(-c2ccccc2)[nH]1	.	.	.	.	77	.	.
CC(C)C[C@@H](COCc1cccc(C(F)(F)F)c1)N1CCN(C(=O)c2ccc(C(F)(F)F)cc2)CCC1=O	.	.	.	.	39	/	.
CC(=O)Nc1cc2cc(NS(=O)(=O)c3ccc(C)cc3)ccc2oc1=O	.	.	?	.	.	.	/
CCOc1cccc(-c2c(C(=O)N/N=C/c3ccc(Br)cc3)nnn2-c2nonc2N)c1	.	.	.	.	.	.	/
COc1ccc(C(=O)c2ccc(N3CCOCC3)c([N+](=O)[O-])c2)cc1	.	.	.	.	30	.	.
O=C(O)c1ccccc1NS(=O)(=O)c1ccc(NN=Cc2cccc(Cl)c2)c([N+](=O)[O-])c1	.	.	.	.	.	/	/
C/C(=C\C(=O)c1ccccc1)Nc1ccc(O)cc1	.	.	.	.	76	.	.
COC(=O)C1Sc2[nH]c(=O)sc2C(c2ccc(Cl)cc2)C1C(=O)OC (stereo not drawn)	.	.	.	.	.	.	/
Nc1[nH]c(C(=O)c2ccccc2)c(-c2ccc(Cl)cc2)c1C(=O)NCc1ccco1	.	.	.	.	.	/	/
Cc1cc(C)cc(OCC(=O)N2N=C(C(F)(F)F)CC2(O)C(C)(C)C)c1 (stereo not drawn)	.	.	.	.	30.0	.	.
COc1ccc(N2C(=O)c3ccccc3NC23CCCCC3)cc1	.	.	.	.	.	.	/
O=C(N/C(=C/c1cn(-c2ccccc2)nc1-c1ccccc1)C(=O)N1CCOCC1)c1ccccc1	/	/	/	/	/	.	/
Cn1nc(-c2ccccn2)nc2c(=O)n(C)c(=O)nc1-2	.	.	.	.	102	16	104
CN(CCCC1CCCC1)C(=O)c1cc(COc2ccc(F)c(F)c2)on1	.	.	.	.	38	.	.
CCCCCCCCN1C(=O)[C@@H](CC(=O)NCc2ccc(C)o2)C[C@@]2(C(=O)OC)C1=C[C@H](C1CCCC1)O[C@@H]2C	/	/	/	/	30	/	.
CCC12CCCN3CCc4c(n(c5ccccc45)C(O)(C(=O)OC)C1)C32 (stereo not drawn)	.	.	.	.	41.8	.	.
CCOC(=O)COc1ccc(S(=O)(=O)N2CCN(c3ccc(OC)cc3)CC2)cc1	.	.	.	.	30	.	.
O=C(CN1C2CCCC1CC(NC(=O)c1ccccc1)C2)Nc1ccccc1 (stereo not drawn)	.	.	.	.	30.2	.	.
CC(=O)NCCn1c(SCc2ccccc2F)nc2ccccc2c1=O	.	.	.	.	.	.	/
